Here are results for 40 sequences from the OligoGym collection.
Also: reference of the scale not given here.

The target in one experiment is ACOT6. Kind of experiment: pooled miR-30 sensor sort-seq; sequence = guide strand. The conditions noted are these: shRNA.
Sequence TTGATAAGTACAGTGGCTGTGA gave a sensor-assay potency score (higher = more potent) of 0.402.
On the same count and under the same terms, the figure for AATACTAGGACCTTTCACCTTT is 0.28; for TTTAGGAATAATCATATCCTTG it is -0.802; for TTCTGGGTAACAGATTATCTGG it is -1.27.
Same read-out and setting: as for TATCCTTGTAATGTAGAGGAGC, the figure is -0.764.

A further experiment deals with ACRV1. The description is as above. The conditions noted are these: shRNA.
Regarding TAGGCTGACTTGATGTTCCTCT, the sensor-assay potency score (higher = more potent) worked out at 0.616.
On the same count and under the same terms, the figure for TTGAACCATGAATTGGAGTTTT is -1.17; for TTTTCCACCTTCAAAGATCTTC it is -0.56.
The same measure, in the same setting: as for TGAAGTTTGATGATCTATGGAG, the figure is 0.139.
Still for that read-out and setting: as for TCGACAGCATATAATTTGCATC, the figure is -1.21.
TTCTTTAACATGCACTGCTGGG had a sensor-assay potency score (higher = more potent) of -0.734.
The same measure, in the same setting: the figure for TCTTCTTTAACATGCACTGCTG is -0.6; for TAATTTGCATCCTCGTTCCATG it is -0.581.
For TAATATTGTGCCTGAAGGCTGT, the sensor-assay potency score (higher = more potent) amounted to 0.0194.
Still for that read-out and setting: the figure for TCAAAGATCTTCTTTAACATGC is -0.277.
Still for that read-out and setting: the figure for TTCAAAGATCTTCTTTAACATG is -1.23; for TTTGCATCCTCGTTCCATGGGA it is 0.226.
Still for that read-out and setting: as for TTCGACAGCATATAATTTGCAT, the figure is -0.0881; as for TTTAACATGCACTGCTGGGAAT, -1.59.
Sequence TTGCATCCTCGTTCCATGGGAG yielded a sensor-assay potency score (higher = more potent) of 0.0526.
Same read-out and setting: as for ATCTTCTTTAACATGCACTGCT, the figure is -0.185; as for TCTTTAACATGCACTGCTGGGA, -0.397; as for ATAATTTGCATCCTCGTTCCAT, -0.172.
Same read-out and setting: the figure for ATTCATATAAGCACATGTGTAG is -0.436; for TTAGGCTGACTTGATGTTCCTC it is -0.162.

For a further experiment, the target named is ACSL3. Described as above. The conditions noted are these: shRNA.
On to TTCTTTACTAGTAATGATGTTG, for which the sensor-assay potency score (higher = more potent) was 0.0529.
Same read-out and setting: as for TTTTTCTTGTCTTGACTCGGAG, the figure is -0.445; as for TAATCTTTAAGCATCCATCGGG, 0.641.
Still for that read-out and setting: the figure for TTTGATTTCACAGCAAACTAAT is -0.867.
In the case of TTGCTGAAATAGCAGCTTCGGA, the sensor-assay potency score (higher = more potent) is -0.935.
TTGTAGTCCCACACTTCGGAAA returned a sensor-assay potency score (higher = more potent) of -1.33.
Still for that read-out and setting: as for TATCTAAAGTATCACATCCAGG, the figure is -0.889; as for TTGAATTTACAGGCTTTGCTTT, -0.455; as for TACAGAGCCACCTTTGTCCATT, -0.892.
Same read-out and setting: the figure for TTTTTGAAGACTGATCTGCTAA is 0.185.
On the same count and under the same terms, as for TTTTCTTGTCTTGACTCGGAGA, the figure is -0.78; as for TAATTCTAGAACATGGGCCAGA, -0.696; as for TTTACTAGTAATGATGTTGGTC, 0.628.
As to TACTAGTGGAAGATTCTTCAAA, the sensor-assay potency score (higher = more potent) was -0.312.
On the same count and under the same terms, as for TTTTGCTTCATTTTTGTAGTAC, the figure is 0.298.
